Here are results for 40 molecules from PubChem BioAssay (EPA / NIEHS).

Activity calls are given as the source filed them. Rule for the calls: active = hit-call score of the fitted dose curve at least 0.9, where 1 is the maximum; inactive = score below 0.9.

One may read the AC50 as the concentration at which the activity in the assay is half-maximal.

This experiment is described as follows: ATG_BRE_CIS: Attagene CIS-FACTORIAL HepG2 Assay for human Bone Morphogenetic Protein (BMP) Response Element (BRE) (AID 2282933). As to conditions: HepG2 BMP response element reporter, Attagene transcription factor profiling; actives raise or lower the signal. Here is the method: ATG_CIS is a cell-based, multiplexed-readout assay that uses HepG2, a human liver cell line, with measurements taken at 24 hours after chemical dosing in a 24-well plate.ATG_BRE_CIS is one of 52 assay component(s) measured or calculated from the ATG_CIS assay. It is designed to make measurements of mRNA induction, a form of inducible reporter, as detected with fluorescence intensity signals by Reverse transcription polymerase chain reaction (RT-PCR) and Capillary electrophoresis technology.Data from the assay component ATG_BRE_CIS was analyzed into 1 assay endpoint. This assay endpoint, ATG_BRE_CIS, was analyzed with bidirectional fitting relative to DMSO as the negative control and baseline of activity. Using a type of inducible reporter, measures of mRNA for gain or loss-of-signal activity can be used to understand the reporter gene at the transcription factor-level as they relate to the gene SMAD1. Furthermore, this assay endpoint can be referred to as a primary readout, because this assay has produced multiple assay endpoints where this one serves a reporter gene function. To generalize the intended target to other relatable targets, this assay endpoint is annotated to the dna binding intended target family, where the subfamily is Smad protein.
Human liver HepG2 cells are transiently transfected with multiple reporter transcription units (MRTUs) in 6-well plates using FuGene 6 reagent (Roche; 3 ml FuGene/1 mg DNA). The MRTU constructs are regulated by a cis-regulating element (promoter). […] A major difference between the CIS and TRANS system is that in CIS activities of endogenous TFs are measured, whereas the TRANS assay evaluates changes in activities of exogenous, chimeric NR-Gal4 proteins. […] At the end of 24 hour incubation, total RNA was isolated using TriZol reagent (Invitrogen). The isolated RNA is then reverse-transcribed using oligo(dT) primer and Mo-MLV reverse transcriptase (Invitrogen) with DNAse I (Ambion) treatment for 30 min. The one-tenth of the produced cDNA was amplified by PCR using Taq DNA polymerase (Invitrogen) and two reporter sequence-specific primers. The PCR products were fluorescently labeled by primer extension with 6-arboxyfluorescein (6-FAM) 5'-labeled reporter sequence-specific primer (2 min at 95 C, 20 s at 68 C and 10 min at 72 C) and these products were digested with 5U of HpaI (New England Biolabs) for 2h at 37 C. The fragments were purified using Qiaquick PCR columns (Qiagen), analyzed on an ABI 3130xL genetic analyzer (Applied Biosystems) with peak positions identified by using a set of X-rhodamine (ROX)-labeled MapMarker1000 molecular weight standards (BioVentures). The raw capillary electrophoresis data was processed using Attagraph software (Attagene).
For `CCCCCC(=O)O`, the molecule was called inactive.
On the same count and under the same terms, next, `CCCCC(CC)COC(=O)CC(C(=O)OCC(CC)CCCC)S(=O)(=O)O` (stereo not given): “inactive”; `C1CCC(SSC2CCCCC2)CC1`: “inactive”; `COc1cccc2c1C(=O)c1c(O)c3c(c(O)c1C2=O)C[C@@](O)(C(=O)CO)C[C@@H]3O[C@H]1C[C@H](N)[C@H](O)[C@H](C)O1`: “inactive”.
In the case of `FC(F)(F)C(F)(F)C(F)(F)C(F)(F)C(F)(F)C(F)(F)CCI`, the result was inactive.
On to `O=C(O)CCCCC(=O)O`, for which the molecule was classed as inactive.
As for `O=c1[nH]cc(F)c(=O)[nH]1`, the result was inactive.
Same read-out and setting: next, `C=CCOC(=O)c1ccccc1C(=O)OCC=C`: “inactive”.
Still for that read-out and setting: next, `c1cc(-c2ccncc2)ccn1`: “inactive”; `Cc1ccc(N(C)C)cc1`: “inactive”.
The same measure, in the same setting: next, `Cc1nc(C)nc(N2C[C@@H](C)N(c3ccnc([C@@H](C)O)n3)[C@@H](C)C2)n1`: “inactive”.
Turning to `COCCOCCOC`, the outcome was inactive.
Same read-out and setting: then `CCCCCCOCCO`, with “inactive”; and `CC1=C(/C=C/C(C)=C/C=C/C(C)=C/CO)C(C)(C)CCC1`, with “inactive”.
As for `COc1ccc(C)cc1N`, the molecule was called inactive.
`C=CCc1ccc(O)c(OC)c1`: the molecule was called inactive.
Consider `CC(C)c1ccc(C(=O)N=C(N)N)cc1S(C)(=O)=O`, for which the outcome was inactive.
In the case of `COc1ccc(S(=O)(=O)N2C(=O)[C@@](c3ccccc3OC)(N3C[C@H](O)C[C@H]3C(=O)N(C)C)c3cc(Cl)ccc32)c(OC)c1`, the concentration at half-maximal activity (AC50) was 55.5 µM (active).
Take `OC[C@@H](O)[C@@H](O)[C@H](O)[C@H](O)CO`: the molecule was called inactive.
Same read-out and setting: then `CCCCCCCCCCCCCCCC`, with “inactive”.
On to `O=C(OCCCCCOC(=O)c1ccccc1)c1ccccc1`, for which the result was inactive.
Regarding `Cc1oc(-c2ccccc2)nc1CCOc1cccc2c1ccn2CCC(=O)O`, the outcome was inactive.
Turning to `CCOC(=O)C(C)(C)Oc1ccc(Cl)cc1`, the molecule was called inactive.
Take `Cc1ccc(C(C)C)c(O)c1`: the result was inactive.
With `CCCCCCCCCCO`, the molecule was called inactive.
Consider `CCNc1cccc(C)c1`, for which the molecule was classed as inactive.
Still for that read-out and setting: then `NCCO`, with “inactive”; and `CCCCCCCCCCCC(=O)OC`, with “inactive”; and `Clc1cc(Cl)c(Cl)cc1Cl`, with “inactive”.
The same measure, in the same setting: next, `O=C(N[C@@H](Cc1ccccc1)[C@@H](O)C(=O)N1C[C@@H](O)[C@@H](O)C1)c1cc2cc(Cl)ccc2[nH]1`: “inactive”; `CCCCc1ccc2c(n1)[C@@H](c1ccc(OC)cc1C[C@H](C)C(=O)O)[C@H](C(=O)O)[C@H]2c1ccc2c(c1)OCO2`: “inactive”.
Take `CC(=O)OC/C=C(\C)CCC=C(C)C`: the call was inactive.
`COc1ccc2c(c1)c(CC(=O)O)c(C)n2C(=O)c1ccc(Cl)cc1`: the outcome was inactive.
Regarding `O=[N+]([O-])C(CO)(CO)CO`, the result was inactive.
As for `NC(=O)Cn1c(=O)cc(CCN2CCN(c3nccc4sccc34)CC2)c2ccc(F)cc21`, the call was inactive.
Still for that read-out and setting: then `CC(=O)OCCOCCOCCOC(C)=O`, with “inactive”; and `O=C(O)Cc1ccccc1Nc1c(Cl)cccc1Cl`, with “inactive”.
Same read-out and setting: next, `Cc1ccc2ncccc2c1`: “inactive”.
On to `Oc1ccc2c(c1)OC[C@@H](N1CCC(O)(c3ccc(F)cc3)CC1)[C@H]2O`, for which the AC50 is 62.1 µM (active).
Consider `COC(=O)c1ccc(O)cc1`, for which the call was inactive.
